Compounds with a hit are over-represented: about 4.7% of the library has one in this group of screens.
FBA Mtb inh: inhibitors of M. tuberculosis fructose-bisphosphate aldolase | purified M. tuberculosis FBA, fluorescence read-out | inhibition, % at 1 µM | hit rate 2.3% among 360,000 | AID 588726; in the data active = inhibition above about 27%;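 note: 0% = vehicle and 100% = reference inhibitor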
VHR inh abs: DUSP3 (human) phosphatase inhibition; recombinant VHR phosphatase, pNPP absorbance; inhibition, % at 13.3 µM; hit rate 0.52% among 290,000; AID 1654; in the data active = inhibition above about 50%
Target sequence (P51452 whole entry, looked up): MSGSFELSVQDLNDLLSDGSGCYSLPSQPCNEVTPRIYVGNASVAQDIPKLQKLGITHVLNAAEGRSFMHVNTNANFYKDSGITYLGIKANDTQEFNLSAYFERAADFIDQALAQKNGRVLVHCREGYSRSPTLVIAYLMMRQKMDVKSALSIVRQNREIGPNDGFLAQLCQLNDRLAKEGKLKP
RecA intein inh: inhibitors of M. tuberculosis RecA intein splicing | P9WHJ3 | cell-free RecA intein splicing, fluorescence | inhibition, % (test concentration not listed) | hit rate 0.75% among 290,000; in the data active = inhibition above about 30%;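 note: 0% = vehicle wells and 100% = reference inhibitor control wells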
SARS 3CLpro inh: SARS-CoV 3CLpro protease inhibition; P0C6X7; recombinant SARS-CoV 3CLpro, quenched FRET peptide cleavage; inhibition, % at 6 µM; hit rate 0.14% among 290,000; AID 1706; in the data active = inhibition above about 12%
GDH-TPI counter: inhibits GDH-TPI coupling enzymes, artifact for Mtb FBA screen | AID 588335 | hit rate 1.2% among 360,000 | GDH-TPI coupled enzyme counterscreen, NADH absorbance | inhibition, % at 4.8 µM;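 note: 0% = DMSO wells and 100% = wells lacking the enzyme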
CCHFV vOTU inh: CCHFV vOTU protease inhibition; Pep-AMC fluorescence; inhibition, % at 11.5 µM; hit rate 0.55% among 370,000; note: 0% = vehicle wells with enzyme and 100% = no enzyme wells
Active calls of the source: *; ! = a repeat was not active. Cut-off read from the data, not from the text of the source, unless noted: active = inhibition above about 30%; inactive = the rest.

`CCOP(=O)(OCC)c1nc(-c2ccc(C)cc2)oc1N1CCOCC1` gave FBA Mtb inh 168.9*, RecA intein inh -2.0, SARS 3CLpro inh 1.6, GDH-TPI counter 14.7 and CCHFV vOTU inh -35.7.
For Cn1c(C(=O)OCC(=O)NCc2ccc(F)cc2)cc2occc21 the results were FBA Mtb inh 1.9, RecA intein inh -1.8, GDH-TPI counter -5.8 and CCHFV vOTU inh 14.8.
CN(C)c1ccc(C(=O)n2nnc3ccccc32)cc1 was read as FBA Mtb inh 10.3, VHR inh abs 26.9, RecA intein inh 49.2*, SARS 3CLpro inh -4.4, GDH-TPI counter 18.3 and CCHFV vOTU inh 7.4.
COc1ccc(/C=C\C(=O)c2c(O)ccc3c(C)cc(=O)oc23)cc1OC was read as FBA Mtb inh 5.3, VHR inh abs 33.8, RecA intein inh -0.2, SARS 3CLpro inh 4.0, GDH-TPI counter 52.2* and CCHFV vOTU inh 7.0.
Screening CNC(=O)/C(C#N)=C/c1c(N2CCN(c3cccc(Cl)c3)CC2)nc2c(C)cccn2c1=O returned FBA Mtb inh 25.1, RecA intein inh -167.7, SARS 3CLpro inh 4.7, GDH-TPI counter 10.7 and CCHFV vOTU inh -15.6.
Fc1ccc(Cn2ccc(-c3cnc(-c4ccccc4)s3)n2)cc1 was read as FBA Mtb inh 141.9*, VHR inh abs 20.1, RecA intein inh 0.6, SARS 3CLpro inh 1.2, GDH-TPI counter 12.2 and CCHFV vOTU inh -29.8.
For O=C(/C=C/c1ccco1)NC(=S)Nc1cccc(-c2nc3ccccc3s2)c1 the results were FBA Mtb inh 0.5, RecA intein inh 2.4, SARS 3CLpro inh 5.0, GDH-TPI counter 38.3* and CCHFV vOTU inh 9.8.
Oc1cccc2ccc(/C=C/c3cccs3)nc12 was read as FBA Mtb inh -1.9, VHR inh abs 20.8, RecA intein inh -7.9, SARS 3CLpro inh -0.2, GDH-TPI counter 30.9* and CCHFV vOTU inh 3.3.
Screening O=C(/C=C/c1ccc(O)c(O)c1)O[C@@H]1C[C@](O)(C(=O)O)C[C@@H](O)[C@H]1O returned FBA Mtb inh 0.7, RecA intein inh -6.0, GDH-TPI counter 49.8*! and CCHFV vOTU inh 3.6.
`Cc1ccc(NC(=S)N/N=C/c2ccc(Cl)c([N+](=O)[O-])c2)cc1` gave FBA Mtb inh -2.6, VHR inh abs -16.6, RecA intein inh 1.9, SARS 3CLpro inh 0.2, GDH-TPI counter 33.3* and CCHFV vOTU inh -8.7.
Screening Cc1cccn2cc(-c3ccc(S(=O)(=O)N4CCCCC4)cc3)nc12 returned FBA Mtb inh 135.4*, VHR inh abs 21.7, RecA intein inh -1.4, SARS 3CLpro inh -1.8, GDH-TPI counter 8.1 and CCHFV vOTU inh -82.9.
Screening C[C@@H]1C=CCCO[C@]12C(=O)N(Cc1ccc(F)cc1)c1ccccc12 returned CCHFV vOTU inh -0.7.
Screening O=c1[nH]c(/C=C/c2cccc3ccccc23)nc2ccccc12 returned FBA Mtb inh 1.9, VHR inh abs 18.2, RecA intein inh -143.5, SARS 3CLpro inh 2.3, GDH-TPI counter 9.2 and CCHFV vOTU inh 12.1.
For CCOC(=O)C1=CN(C)C=C(C(=O)OCC)C1c1ccsc1 the results were FBA Mtb inh active, VHR inh abs -0.7, RecA intein inh inactive, SARS 3CLpro inh 2.7, GDH-TPI counter 9.3 and CCHFV vOTU inh -260.9.
O=C(N/N=C/c1c(O)n(CCC2=CCCCC2)c(=O)[nH]c1=O)c1ccccc1 was read as FBA Mtb inh 8.6, VHR inh abs 16.9, RecA intein inh 6.0, SARS 3CLpro inh 5.8, GDH-TPI counter 34.0* and CCHFV vOTU inh 3.3.
For COc1ccc(/C=C2\SC(=Nc3ccccc3OC)NC2=O)cc1 the results were FBA Mtb inh -2.4, VHR inh abs 16.5, RecA intein inh 6.0, SARS 3CLpro inh 1.9, GDH-TPI counter 50.4* and CCHFV vOTU inh 6.5.
`Cc1cc(NC(=O)CSCC(=O)Nc2nc3ccccc3s2)no1` gave FBA Mtb inh 2.3, GDH-TPI counter -2.2 and CCHFV vOTU inh 18.2.
For COc1ccc(/C=N/Nc2ncnc(Cl)c2N)cc1OC the results were FBA Mtb inh 2.0, VHR inh abs -10.5, RecA intein inh -2.3, SARS 3CLpro inh 0.9, GDH-TPI counter 15.6 and CCHFV vOTU inh -2.0.

Screening data: PubChem, several laboratories
